# Assay results: PubChem BioAssay (NCATS)
# Results filed as inconclusive are left out. Entries that show only a call come without a potency. Values without a mark were called inactive. Active and inactive are the calls of the source. The call rests on the fitted dose curve; in most records, active means well fitted curve in the direction sought with a large enough effect; inconclusive means small, poorly fitted or top-dose-only effect, or another doubt; inactive means no such curve, though single readings can be large; an effect the other way counts as inactive or inconclusive.
# What was measured:
# [1] = tested on: MCC-26; assay: qHTS assay to identify novel small-molecules to repurpose for Merkel cell carcinoma treatment (AID 1296009); settings: MCC and control cell lines, CellTiter-Glo viability, 72 h; series mostly up to 46 µM; further: nearly all actives have a fitted effect of over 60% in size
# In short: (§1)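 Luminescence from CellTiter-Glo, read 10 min after addition at room temperature, reported viability following a 72 hr, 37 degree celsius treatment with NPC or MIPE compounds in titration; values normalized to plate controls.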
# [2] = tested on: MKL-2; assay: as above; settings: MCC and control cell lines, CellTiter-Glo viability, 72 h; series mostly up to 46 µM
# In short: as §1
# [3] = tested on: UISO; assay: as above; settings: MCC and control cell lines, CellTiter-Glo viability, 72 h; series mostly up to 46 µM
# In short: as §1
# [4] = tested on: WaGa; assay: as above; settings: MCC and control cell lines, CellTiter-Glo viability, 72 h; series mostly up to 46 µM
# In short: as §1
# [5] = tested on: C33A; assay: Primary qHTS to identify gynecologic anti-cancer compounds using libraries of approved drugs and bioactive compounds (AID 1345084); settings: Gynecologic cancer cell panel viability, ATPlite luminescence, 48 h; series mostly up to 57.5 µM; further: nearly all actives have a fitted effect of over 55% in size
# In short: (§2)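 Luminescence from the ATPlite ATP-monitoring reagent indicates viable cell number; lower signal means cytotoxicity. Cells received compound 16 h after seeding and were exposed for 48 h across five concentrations.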
# [6] = tested on: CAOV3; assay: as above; settings: Gynecologic cancer cell panel viability, ATPlite luminescence, 48 h; series mostly up to 57.5 µM
# In short: as §2
# [7] = tested on: CASKI; assay: as above; settings: Gynecologic cancer cell panel viability, ATPlite luminescence, 48 h; series mostly up to 57.5 µM
# In short: as §2
# [8] = tested on: Es-2; assay: as above; settings: Gynecologic cancer cell panel viability, ATPlite luminescence, 48 h; series mostly up to 57.5 µM
# In short: as §2
# [9] = tested on: HeLa; assay: as above; settings: Gynecologic cancer cell panel viability, ATPlite luminescence, 48 h; series mostly up to 57.5 µM
# In short: as §2
# [10] = tested on: Hek293T; assay: as above; settings: Gynecologic cancer cell panel viability, ATPlite luminescence, 48 h, control line for the selectivity index; series mostly up to 57.5 µM
# In short: as §2
# [11] = tested on: JEG-3; assay: as above; settings: Gynecologic cancer cell panel viability, ATPlite luminescence, 48 h; series mostly up to 57.5 µM
# In short: as §2
# [12] = tested on: OV90; assay: as above; settings: Gynecologic cancer cell panel viability, ATPlite luminescence, 48 h; series mostly up to 57.5 µM
# In short: as §2
# [13] = tested on: PA-1; assay: as above; settings: Gynecologic cancer cell panel viability, ATPlite luminescence, 48 h; series mostly up to 57.5 µM
# In short: as §2
# [14] = tested on: SKOV3; assay: as above; settings: Gynecologic cancer cell panel viability, ATPlite luminescence, 48 h; series mostly up to 57.5 µM
# In short: as §2
# [15] = tested on: Tov-21-G; assay: as above; settings: Gynecologic cancer cell panel viability, ATPlite luminescence, 48 h; series mostly up to 57.5 µM
# In short: as §2
# [16] = tested on: Tov112D; assay: as above; settings: Gynecologic cancer cell panel viability, ATPlite luminescence, 48 h; series mostly up to 57.5 µM
# In short: as §2
# [17] = Drug repurposing screens with cells derived from glioblastoma tumor samples (AID 1345199); settings: GBM patient neurospheres viability, ATP luminescence, 48 h; further: nearly all actives have a fitted effect of over 40% in size; further: potency means the concentration at half of the fitted maximal effect
# In short: (§3)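 Primary testing used CD133+ neurospheres from four GBM patients, seven concentrations, 48 h exposure and ATP-based viability; confirmation added three slower-growing patient lines.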
# [18] = tested on: astro; assay: as above; settings: viability, ATP luminescence, 48 h; series mostly up to 45.9 µM
# In short: as §3
# [19] = tested on: NIH3T3; assay: qHTS assay to identify novel small-molecules to repurpose for Merkel cell carcinoma treatment (AID 1296009); settings: MCC and control cell lines, CellTiter-Glo viability, 72 h; at 44.8 µM (top of the series) unless noted; further: nearly all actives have a fitted effect of over 60% in size
# In short: as §1
# [20] = at 45.9 µM (top of the series), tumour line B
# [21] = at 45.9 µM (top of the series), tumour line D
# [22] = at 46 µM (top of the series), tumour line A
# [23] = at 46.1 µM (top of the series), tumour line C
# [24] = at 20 µM (top of the series), tumour line C
# [25] = at 21.2 µM (top of the series), tumour line B
# [26] = at 21.2 µM (top of the series), tumour line D
# [27] = at 21.3 µM (top of the series), tumour line A
smiles,measurement,setting,value
CN1C(=O)CC[C@H]1c1cccnc1,Potency,[1],inactive
same,Potency,[2],inactive
same,Potency,[3],inactive
same,Potency,[4],inactive
same,Potency,[5],inactive
same,Potency,[6],inactive
same,Potency,[7],inactive
same,Potency,[8],inactive
same,Potency,[9],inactive
same,Potency,[10],inactive
same,Potency,[11],inactive
same,Potency,[12],inactive
same,Potency,[13],inactive
same,Potency,[14],inactive
same,Potency,[15],inactive
same,Potency,[16],inactive
same,"activity, negative = cell killing",[17]; [20],-1.32%
same,"activity, negative = cell killing",[17]; [21],-18.5%
same,"activity, negative = cell killing",[17]; [22],-11.4%
same,"activity, negative = cell killing",[17]; [23],-34.2%
same,Potency,[18],inactive
NC(=O)c1ncn([C@@H]2O[C@H](CO)[C@@H](O)[C@H]2O)c1O,Potency,[1],inactive
same,Potency,[2],inactive
same,Potency,[3],inactive
same,Potency,[4],inactive
same,Potency,[5],inactive
same,Potency,[6],inactive
same,Potency,[7],inactive
same,Potency,[8],inactive
same,Potency,[9],inactive
same,Potency,[10],inactive
same,Potency,[11],inactive
same,Potency,[12],inactive
same,Potency,[13],inactive
same,Potency,[14],inactive
same,Potency,[15],inactive
same,Potency,[16],inactive
same,"activity, negative = cell killing",[17]; [20],-12.1%
same,"activity, negative = cell killing",[17]; [21],11.4%
same,"activity, negative = cell killing",[17]; [22],-0.128%
same,"activity, negative = cell killing",[17]; [23],-22.4%
C[C@@H](O)[C@H]1C(=O)N2C(C(=O)O)=C(SCCN=CN)C[C@H]12,Potency,[1],inactive
same,Potency,[2],inactive
same,Potency,[3],inactive
same,Potency,[4],inactive
same,Potency,[5],inactive
same,Potency,[6],inactive
same,Potency,[7],inactive
same,Potency,[8],inactive
same,Potency,[9],inactive
same,Potency,[10],inactive
same,Potency,[11],inactive
same,Potency,[12],inactive
same,Potency,[13],inactive
same,Potency,[14],inactive
same,Potency,[15],inactive
same,Potency,[16],inactive
same,"activity, negative = cell killing",[17]; [24],-11.4%
same,"activity, negative = cell killing",[17]; [25],-16.2%
same,"activity, negative = cell killing",[17]; [26],-8.7%
same,"activity, negative = cell killing",[17]; [27],-14.5%
same,Potency,[18],inactive
OCCN1CCN(CCCN2c3ccccc3C=Cc3ccccc32)CC1,Potency,[1],inactive
same,Potency,[2],inactive
same,outcome,[19],inactive
same,Potency,[3],inactive
same,Potency,[5],inactive
same,Potency,[6],inactive
same,Potency,[7],inactive
same,Potency,[8],inactive
same,Potency,[9],inactive
same,Potency,[10],inactive
same,Potency,[11],inactive
same,Potency,[13],inactive
same,Potency,[15],inactive
same,Potency,[16],inactive
Cc1scc2c1N(C(=O)CN1CCN(C)CC1)c1ccccc1NC2=O,Potency,[1],inactive
same,Potency,[2],inactive
same,Potency,[3],inactive
same,Potency,[4],inactive
same,Potency,[5],inactive
same,Potency,[6],inactive
same,Potency,[7],inactive
same,Potency,[8],inactive
same,Potency,[9],inactive
same,Potency,[10],inactive
same,Potency,[11],inactive
same,Potency,[12],inactive
same,Potency,[13],inactive
same,Potency,[14],inactive
same,Potency,[15],inactive
same,Potency,[16],inactive
same,"activity, negative = cell killing",[17]; [20],-11.6%
same,"activity, negative = cell killing",[17]; [21],2.13%
same,"activity, negative = cell killing",[17]; [22],-22.7%
same,"activity, negative = cell killing",[17]; [23],-12.1%
same,Potency,[18],inactive
CC(=O)OCC1=C(C(=O)O)N2C(=O)[C@@H](NC(=O)Cc3cccs3)[C@H]2SC1,Potency,[1],inactive
same,Potency,[2],inactive
same,outcome,[19],inactive
same,Potency,[3],inactive
same,Potency,[4],inactive
same,Potency,[5],inactive
same,Potency,[6],inactive
same,Potency,[7],inactive
same,Potency,[8],inactive
same,Potency,[10],inactive
same,Potency,[11],inactive
same,Potency,[12],inactive
same,Potency,[13],inactive
same,Potency,[14],inactive
same,Potency,[15],inactive
same,Potency,[16],inactive
same,"activity, negative = cell killing",[17]; [20],5.86%
same,"activity, negative = cell killing",[17]; [21],-7.52%
same,"activity, negative = cell killing",[17]; [22],-19.9%
same,"activity, negative = cell killing",[17]; [23],-19.9%
same,Potency,[18],inactive
Cc1ccc(/C(=C\CN2CCCC2)c2ccccn2)cc1,Potency,[1],inactive
same,Potency,[2],inactive
same,Potency,[3],inactive
same,Potency,[4],inactive
same,Potency,[5],inactive
same,Potency,[6],inactive
same,Potency,[7],inactive
same,Potency,[8],inactive
same,Potency,[9],inactive
same,Potency,[10],inactive
same,Potency,[11],inactive
same,Potency,[12],inactive
same,Potency,[13],inactive
same,Potency,[14],inactive
same,Potency,[15],inactive
same,Potency,[16],inactive
same,"activity, negative = cell killing",[17]; [20],-22.4%
same,"activity, negative = cell killing",[17]; [21],-28.9%
same,"activity, negative = cell killing",[17]; [23],0.541%
same,Potency,[17]; tumour line A,17.8 µM (active)
CN(C)CCOC(=O)COc1ccc(Cl)cc1,Potency,[1],inactive
same,Potency,[2],inactive
same,Potency,[3],inactive
same,Potency,[4],inactive
same,Potency,[5],inactive
same,Potency,[6],inactive
same,Potency,[7],inactive
same,Potency,[8],inactive
same,Potency,[9],inactive
same,Potency,[10],inactive
same,Potency,[11],inactive
same,Potency,[12],inactive
same,Potency,[13],inactive
same,Potency,[15],inactive
same,Potency,[16],inactive
same,"activity, negative = cell killing",[17]; [24],-19.3%
same,"activity, negative = cell killing",[17]; [25],-11.3%
same,"activity, negative = cell killing",[17]; [26],-14.6%
NC(Cc1ccc(Cl)cc1)C(=O)O (centres undefined),"activity change, negative = cytotoxicity",[1],17.1% [at 0.597 µM]
same,"activity change, negative = cytotoxicity",[2],20% [at 0.597 µM]
same,"activity change, negative = cytotoxicity",[3],36.5% [at 0.597 µM]
same,"activity change, negative = cytotoxicity",[4],12.8% [at 0.597 µM]
same,"activity change, negative = cytotoxicity",[5],13.6% [at 0.462 µM]
same,"activity change, negative = cytotoxicity",[6],0.059% [at 0.462 µM]
same,"activity change, negative = cytotoxicity",[7],7.36% [at 0.462 µM]
same,"activity change, negative = cytotoxicity",[8],1.05% [at 0.462 µM]
same,"activity change, negative = cytotoxicity",[9],14.4% [at 0.462 µM]
same,"activity change, negative = cytotoxicity",[10],0.47% [at 0.462 µM]
same,"activity change, negative = cytotoxicity",[11],1.83% [at 0.462 µM]
same,"activity change, negative = cytotoxicity",[12],-16.1% [at 0.462 µM]
same,"activity change, negative = cytotoxicity",[13],-4.76% [at 0.462 µM]
same,"activity change, negative = cytotoxicity",[14],0.0141% [at 0.462 µM]
same,"activity change, negative = cytotoxicity",[15],11.9% [at 0.462 µM]
same,"activity change, negative = cytotoxicity",[16],2.14% [at 0.462 µM]
same,"activity, negative = cell killing",[17]; [20],-4.29%
same,"activity, negative = cell killing",[17]; [21],-0.449%
same,"activity, negative = cell killing",[17]; [22],-31.7%
same,"activity, negative = cell killing",[17]; [23],0.887%
same,Potency,[18],inactive
CC(=O)Oc1cc(C(C)C)c(OCCN(C)C)cc1C,Potency,[1],inactive
same,Potency,[2],inactive
same,outcome,[19],inactive
same,Potency,[3],inactive
same,Potency,[4],inactive
same,Potency,[5],inactive
same,Potency,[6],inactive
same,Potency,[7],inactive
same,Potency,[9],inactive
same,Potency,[10],inactive
same,Potency,[11],inactive
same,Potency,[12],inactive
same,Potency,[13],inactive
same,Potency,[14],inactive
same,Potency,[15],inactive
same,Potency,[16],inactive
same,"activity, negative = cell killing",[17]; [24],-2.72%
same,"activity, negative = cell killing",[17]; [25],-4.22%
same,"activity, negative = cell killing",[17]; [26],-2.65%
same,"activity, negative = cell killing",[17]; [27],-22.5%
same,Potency,[18],inactive
C#CCN(C)CCCOc1ccc(Cl)cc1Cl,Potency,[1],inactive
same,Potency,[2],inactive
same,Potency,[3],inactive
same,Potency,[4],inactive
same,Potency,[5],inactive
same,Potency,[6],inactive
same,Potency,[7],inactive
same,Potency,[8],inactive
same,Potency,[9],inactive
same,Potency,[10],inactive
same,Potency,[11],inactive
same,Potency,[12],inactive
same,Potency,[13],inactive
same,Potency,[14],inactive
same,Potency,[15],inactive
same,Potency,[16],inactive
same,"activity, negative = cell killing",[17]; [20],-0.374%
same,"activity, negative = cell killing",[17]; [21],-15.7%
same,"activity, negative = cell killing",[17]; [22],-39.4%
same,"activity, negative = cell killing",[17]; [23],-14.2%
same,Potency,[18],inactive
